Screen size: about 310,000 compounds; about 14,000 (4.5%) showed an effect of 50% or more. The effect is printed as a negative number. The sample as a whole holds a higher share of strong results than the screen did.
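Note: peak tail current of the secondary pulse compared with the same well before compound.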

The experiment deals with human ether-à-go-go-related gene (hERG) potassium channel (human, UniProt Q12809). In words: primary screen, population patch clamp on CHO cells stably expressing hERG; higher = less effect of the substance.
Sequence of human ether-à-go-go-related gene (hERG) potassium channel (Q12809 whole entry, looked up): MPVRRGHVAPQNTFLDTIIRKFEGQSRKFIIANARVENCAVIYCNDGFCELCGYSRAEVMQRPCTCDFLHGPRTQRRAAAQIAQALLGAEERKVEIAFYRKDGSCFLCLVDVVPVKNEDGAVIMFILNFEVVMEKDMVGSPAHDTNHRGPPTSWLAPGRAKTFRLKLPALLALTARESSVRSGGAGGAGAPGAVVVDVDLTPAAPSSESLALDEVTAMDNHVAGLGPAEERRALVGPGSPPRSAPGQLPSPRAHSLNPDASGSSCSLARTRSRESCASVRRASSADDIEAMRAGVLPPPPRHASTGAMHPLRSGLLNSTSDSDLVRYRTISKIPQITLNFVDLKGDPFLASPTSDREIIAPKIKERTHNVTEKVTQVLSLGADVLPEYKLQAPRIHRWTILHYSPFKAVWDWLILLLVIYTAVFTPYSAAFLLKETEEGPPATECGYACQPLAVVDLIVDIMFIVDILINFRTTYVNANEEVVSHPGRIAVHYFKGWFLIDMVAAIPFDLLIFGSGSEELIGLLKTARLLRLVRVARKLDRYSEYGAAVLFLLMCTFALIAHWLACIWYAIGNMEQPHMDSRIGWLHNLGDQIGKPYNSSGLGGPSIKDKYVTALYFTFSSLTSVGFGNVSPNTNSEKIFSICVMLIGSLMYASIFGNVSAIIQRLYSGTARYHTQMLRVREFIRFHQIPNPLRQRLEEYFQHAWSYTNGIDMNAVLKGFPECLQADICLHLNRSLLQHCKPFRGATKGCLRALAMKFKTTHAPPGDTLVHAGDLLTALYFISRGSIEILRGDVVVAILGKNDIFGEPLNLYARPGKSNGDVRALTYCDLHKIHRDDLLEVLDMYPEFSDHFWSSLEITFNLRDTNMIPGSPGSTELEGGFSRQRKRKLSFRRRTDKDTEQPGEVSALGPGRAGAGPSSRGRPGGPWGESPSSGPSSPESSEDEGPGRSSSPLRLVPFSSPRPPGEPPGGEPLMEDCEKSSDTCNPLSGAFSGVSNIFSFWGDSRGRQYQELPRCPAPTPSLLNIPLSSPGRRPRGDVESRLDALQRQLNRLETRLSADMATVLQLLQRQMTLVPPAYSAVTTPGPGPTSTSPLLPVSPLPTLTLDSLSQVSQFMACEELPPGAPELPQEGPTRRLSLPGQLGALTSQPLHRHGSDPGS
`Cc1cccc(CN2CCN(Cc3cccc(-n4cccn4)c3)CC2CCO)n1` (stereo not drawn): the “hERG current change (%, negative = inhibition) at 10uM” value is -45.7%.

For `O=C(Nc1ccc2c(c1)OCO2)N1CCN(c2ccccc2Cl)CC1`, the “hERG current change (%, negative = inhibition) at 10uM” value is -32.3%.

For the molecule `Cc1cc(C)nc(Sc2nc(Nc3ccccc3)nc(Sc3nc(C)cc(C)n3)n2)n1`, the “hERG current change (%, negative = inhibition) at 10uM” value amounted to -4.94%.

Take `OCCCNc1nc(-c2ccc(Cl)cc2)nnc1-c1ccccc1`: the “hERG current change (%, negative = inhibition) at 10uM” value is recorded as -40%.

`CCOC(=O)c1cc2sccc2n1CC(=O)N1CCN(C(=O)c2ccco2)CC1`: the “hERG current change (%, negative = inhibition) at 10uM” value is -48.2%.

With `CSCCOC(=O)c1[nH]c2c(c1C)C(=O)CC(c1ccco1)C2` (stereo not drawn), the “hERG current change (%, negative = inhibition) at 10uM” value was -1.18%.

Turning to `O=C(/C=C/c1ccc(Cl)cc1)N1CCN(c2ccccc2[N+](=O)[O-])CC1`, the “hERG current change (%, negative = inhibition) at 10uM” value is reported as -75.4%.

For `Fc1ccc(NC(=S)NCc2cccnc2)cc1`, the “hERG current change (%, negative = inhibition) at 10uM” value was found to be 13.1%.

Take `O=C1CN(C(=O)COc2ccc(Cl)cc2Cl)c2ccccc2N1`: the “hERG current change (%, negative = inhibition) at 10uM” value worked out at 14.2%.

For `Cc1cc(C2(c3ccc(O)c(C)c3)C(=O)N(C)c3ccc(Br)cc32)ccc1O`, the “hERG current change (%, negative = inhibition) at 10uM” value was -2.28%.

Consider `CCOC(=O)C1(CCc2ccccc2)CCN(Cc2cccc3cnccc23)CC1`, for which the “hERG current change (%, negative = inhibition) at 10uM” value is on record as -69.6%.

Consider `CCS(=O)(=O)N1CCN(Cc2nc3ccccc3c(=O)[nH]2)CC1`, for which the “hERG current change (%, negative = inhibition) at 10uM” value is listed as -12.9%.

For `COc1cccc(NC(=S)N2CCN(C/C=C/c3ccccc3)CC2)c1`, the “hERG current change (%, negative = inhibition) at 10uM” value is -44.7%.

On to `CN1/C(=C/C=C(C#N)C#N)C(C)(C)c2ccccc21`, for which the “hERG current change (%, negative = inhibition) at 10uM” value came to 14.7%.

`CCOC(=O)C1CCN(C(=O)c2cc(S(=O)(=O)N3CCOCC3)c(Cl)cc2Cl)CC1`: the “hERG current change (%, negative = inhibition) at 10uM” value was -50.1%.

As to `CCCC(=O)Nc1ccc2c(c1)nc(CN1CCCC1)n2C`, the “hERG current change (%, negative = inhibition) at 10uM” value is on record as 11.7%.

For `Cc1cc(=O)oc2cc(NC(=O)c3ccccc3C(=O)O)ccc12`, the “hERG current change (%, negative = inhibition) at 10uM” value was 15.7%.

Take `Cc1ccc(S(=O)(=O)Nc2ccc(-n3c(C)nc4ccccc4c3=O)cc2)cc1`: the “hERG current change (%, negative = inhibition) at 10uM” value was -49.4%.

`N#Cc1ccc(CSc2nnc(-c3cccs3)n2-c2ccccc2)cc1`: the “hERG current change (%, negative = inhibition) at 10uM” value is -72.7%.

In the case of `CN(C(=S)NC(=O)c1ccccc1)c1c(N)n(Cc2ccccc2)c(=O)[nH]c1=O`, the “hERG current change (%, negative = inhibition) at 10uM” value worked out at 0.51%.

For the molecule `Cn1nc(C(F)(F)F)c(-c2ccc(F)cc2)c1NC(=O)c1ccco1`, the “hERG current change (%, negative = inhibition) at 10uM” value came to -32.8%.

As to `Cc1nc2nc(SCC(=O)N3CCC4(CC3)OCCO4)nn2c(C)c1Cc1ccccc1`, the “hERG current change (%, negative = inhibition) at 10uM” value is -24.9%.

`CCOc1ccc(NC(=O)C2CCN(C(=O)C3CC(=O)N(c4ccc(C)cc4)C3)CC2)cc1` (stereo not drawn): the “hERG current change (%, negative = inhibition) at 10uM” value is -22.1%.

With `O=C(Nc1ccc(N2CCN(C(=O)c3ccco3)CC2)c(Cl)c1)c1cc2ccccc2o1`, the “hERG current change (%, negative = inhibition) at 10uM” value is -67.9%.
